Measurements reported in the supplement of paper PMC10849652.
About 8,800 targets were measured; listed, in parts, are those with a hit and a random draw of the rest. About 0.5% of all pairs of compound and target were hits.

Tests used:
Experiment in all cases: log2 fold change, soluble protein after heating vs DMSO (PISA); higher = thermal stabilisation; K562 lysate, 10 uM; active = over 0.2 and 3.5 SD of the protein, either way, in both replicates (recomputed)
ibrutinib = compound: C=CC(=O)N1CCC[C@@H](n2nc(-c3ccc(Oc4ccccc4)cc3)c3c(N)ncnc32)C1 [ibrutinib]
How it was run: (§1)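 Quantification was by TMTpro 16plex LC-MS/MS with equalised channel sums, applied to the supernatant after 21,000xg for 90 min. Samples were crude K562 extract at 1 mg/mL protein in PBS pH 7.4 with 1 mM MgCl2, treated with 10 μM compound for 30 min, heated for 3 min across 48°C-58°C, pooled and brought to 0.5% NP-40 at 4°C. Values are log-two fold changes in thermal stability relative to solvent controls, from duplicates.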

[1] = compound: CC(=O)c1cnc2ccc(-c3cc(Cl)c(O)c(Cl)c3)nc2c1N[C@H]1CC[C@H](CN(C)C)CC1
How it was run: as §1

ralimetinib = compound: CC(C)(C)Cn1c(N)nc2ccc(-c3[nH]c(C(C)(C)C)nc3-c3ccc(F)cc3)nc21 [ralimetinib]
How it was run: as §1

[2] = compound: CC(C)(O)CC(=O)NCCn1ccc2ncnc(Nc3ccc(Oc4cccc(C(F)(F)F)c4)c(Cl)c3)c21
How it was run: as §1

[3] = compound: CC(C)C1=C2N=C(C=C(N2N=C1)NCC3=CC=CC=C3)NCCCCCCN
How it was run: as §1

[4] = compound: CC1=C(C(CC(=O)N1)C2=CC=C(C=C2)C(F)(F)F)C(=O)NC3=C(C=C4C(=C3)C=NN4)F
How it was run: as §1

[5] = compound: CC1=C(C2=C(C=C1)C(=O)C3=CC=CC=C3N2CCCN)C
How it was run: as §1

[6] = compound: CC1=C(C=C(C=C1)NC(=O)C2=CC(=CC=C2)C(C)(C)C#N)NC3=CC4=C(C=C3)N=CN(C4=O)C
How it was run: as §1

[7] = compound: CC1=C(C=C(C=C1)NC(=O)C2=CC(=CC=C2)N(C)C)NC(=O)C3=CC=C(C=C3)O
How it was run: as §1

[8] = compound: CC1=CC=C(C=C1)SC2=C3C=C(SC3=CN=C2)C(=O)N
How it was run: as §1

vemurafenib = compound: CCCS(=O)(=O)Nc1ccc(F)c(C(=O)c2c[nH]c3ncc(-c4ccc(Cl)cc4)cc23)c1F [vemurafenib]
How it was run: as §1

[9] = compound: CCCS(=O)(=O)Nc1ccc(F)c(C(=O)c2c[nH]c3ncc(Cl)cc23)c1F
How it was run: as §1

barasertib = compound: CCN(CCCOc1ccc2c(Nc3cc(CC(=O)Nc4cccc(F)c4)[nH]n3)ncnc2c1)CCOP(=O)(O)O [barasertib]
How it was run: as §1

[10] = compound: CC[C@@H]1C(=O)N(C)c2cnc(Nc3ccc(C(=O)NC4CCN(C)CC4)cc3OC)nc2N1C1CCCC1
How it was run: as §1

volasertib = compound: CC[C@@H]1C(=O)N(C)c2cnc(Nc3ccc(C(=O)N[C@H]4CC[C@H](N5CCN(CC6CC6)CC5)CC4)cc3OC)nc2N1C(C)C [volasertib]
How it was run: as §1

[11] = compound: CCn1c(C(=O)N(C2CC2)C2CC2)cc2c3c(ncn3C)c(Nc3cc(C)n(C)n3)nc21
How it was run: as §1

[12] = compound: CCn1cc(-c2ccnc3[nH]c(-c4cccc(CN(C)C)c4)cc23)c(-c2ccc(NC(=O)N(C)C)cc2)n1
How it was run: as §1

[13] = compound: CN1CCC(CNc2ccc3ncc(-c4cccc(OC(F)(F)F)c4)n3n2)CC1
How it was run: as §1

saracatinib = compound: CN1CCN(CCOc2cc(OC3CCOCC3)c3c(Nc4c(Cl)ccc5c4OCO5)ncnc3c2)CC1 [saracatinib]
How it was run: as §1

sotrastaurin = compound: CN1CCN(c2nc(C3=C(c4c[nH]c5ccccc45)C(=O)NC3=O)c3ccccc3n2)CC1 [sotrastaurin]
How it was run: as §1

Measured: log2 fold change

NELFA (UniProt Q9H3P2)
inactive: ibrutinib 0 | [1] 0.001 | ralimetinib -0.038 | [2] 0.003 | [3] -0.012 | [4] 0.008 | [5] 0.008 | [6] -0.022 | [7] -0.04 | [8] -0.024 | vemurafenib 0.015 | [9] 0.02 | barasertib -0.005 | [10] -0.016 | volasertib -0.083 | [11] 0.007 | [12] 0.037 | [13] -0.037 | saracatinib -0.013 | sotrastaurin 0.029

PAK4 (UniProt O96013)
Chain of UniProt O96013 (O96013 whole entry, looked up): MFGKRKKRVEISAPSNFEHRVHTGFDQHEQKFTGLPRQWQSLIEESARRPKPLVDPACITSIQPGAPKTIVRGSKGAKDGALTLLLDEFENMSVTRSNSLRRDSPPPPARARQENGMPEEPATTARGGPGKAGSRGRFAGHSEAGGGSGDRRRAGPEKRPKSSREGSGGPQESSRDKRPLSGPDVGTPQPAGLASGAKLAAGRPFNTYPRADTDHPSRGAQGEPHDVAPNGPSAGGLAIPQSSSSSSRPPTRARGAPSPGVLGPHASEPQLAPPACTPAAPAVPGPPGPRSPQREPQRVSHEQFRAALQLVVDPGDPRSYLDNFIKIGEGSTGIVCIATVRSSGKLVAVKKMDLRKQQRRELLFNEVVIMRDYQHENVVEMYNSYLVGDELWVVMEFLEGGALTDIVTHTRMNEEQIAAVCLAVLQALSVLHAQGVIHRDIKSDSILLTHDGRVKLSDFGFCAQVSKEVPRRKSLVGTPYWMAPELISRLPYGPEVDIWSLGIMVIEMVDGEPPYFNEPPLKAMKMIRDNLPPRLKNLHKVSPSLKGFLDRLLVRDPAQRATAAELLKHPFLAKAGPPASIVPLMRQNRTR
inactive: ibrutinib 0.049 | [1] 0.372 | ralimetinib -0.016 | [2] -0.001 | [3] -0.102 | [4] 0.023 | [5] -0.087 | [6] -0.064 | [7] -0.012 | [8] 0.034 | vemurafenib -0.016 | [9] -0.06 | barasertib -0.005 | [10] -0.131 | volasertib -0.134 | [11] 0.259 | [12] 0.02 | [13] 0.3 | saracatinib -0.018 | sotrastaurin 0.063

MTHFD1L (UniProt B7ZM99)
inactive: ibrutinib -0.034 | [1] -0.014 | ralimetinib 0.004 | [2] 0.011 | [3] -0.007 | [4] -0.005 | [5] -0.006 | [6] 0.033 | [7] 0.02 | [8] -0.023 | vemurafenib 0.01 | [9] 0 | barasertib -0.033 | [10] -0.111 | volasertib -0.002 | [11] 0.019 | [12] -0.013 | [13] -0.056 | saracatinib 0.004 | sotrastaurin 0.036

MYD88 isoform 6 (UniProt Q99836)
Chain of UniProt Q99836 (Q99836 whole entry, looked up): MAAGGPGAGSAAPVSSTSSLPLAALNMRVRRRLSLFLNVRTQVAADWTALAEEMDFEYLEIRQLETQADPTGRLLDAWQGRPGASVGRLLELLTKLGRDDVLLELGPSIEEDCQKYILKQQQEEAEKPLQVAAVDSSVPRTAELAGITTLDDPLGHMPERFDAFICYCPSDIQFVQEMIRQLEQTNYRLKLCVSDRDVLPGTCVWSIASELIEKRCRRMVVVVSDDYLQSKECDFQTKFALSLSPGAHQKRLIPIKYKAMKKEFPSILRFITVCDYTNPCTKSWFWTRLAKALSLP
inactive: ibrutinib 0.044 | [1] 0.003 | ralimetinib 0.022 | [2] 0.005 | [3] 0.024 | [4] 0.002 | [5] -0.028 | [6] -0.009 | [7] -0.024 | [8] -0.029 | vemurafenib -0.031 | [9] 0.01 | barasertib -0.002 | [10] -0.042 | volasertib -0.075 | [11] 0.022 | [12] -0.009 | [13] -0.013 | saracatinib 0.009 | sotrastaurin 0.05

NUP93 (UniProt Q8N1F7)
Chain of UniProt Q8N1F7 (Q8N1F7 whole entry, looked up): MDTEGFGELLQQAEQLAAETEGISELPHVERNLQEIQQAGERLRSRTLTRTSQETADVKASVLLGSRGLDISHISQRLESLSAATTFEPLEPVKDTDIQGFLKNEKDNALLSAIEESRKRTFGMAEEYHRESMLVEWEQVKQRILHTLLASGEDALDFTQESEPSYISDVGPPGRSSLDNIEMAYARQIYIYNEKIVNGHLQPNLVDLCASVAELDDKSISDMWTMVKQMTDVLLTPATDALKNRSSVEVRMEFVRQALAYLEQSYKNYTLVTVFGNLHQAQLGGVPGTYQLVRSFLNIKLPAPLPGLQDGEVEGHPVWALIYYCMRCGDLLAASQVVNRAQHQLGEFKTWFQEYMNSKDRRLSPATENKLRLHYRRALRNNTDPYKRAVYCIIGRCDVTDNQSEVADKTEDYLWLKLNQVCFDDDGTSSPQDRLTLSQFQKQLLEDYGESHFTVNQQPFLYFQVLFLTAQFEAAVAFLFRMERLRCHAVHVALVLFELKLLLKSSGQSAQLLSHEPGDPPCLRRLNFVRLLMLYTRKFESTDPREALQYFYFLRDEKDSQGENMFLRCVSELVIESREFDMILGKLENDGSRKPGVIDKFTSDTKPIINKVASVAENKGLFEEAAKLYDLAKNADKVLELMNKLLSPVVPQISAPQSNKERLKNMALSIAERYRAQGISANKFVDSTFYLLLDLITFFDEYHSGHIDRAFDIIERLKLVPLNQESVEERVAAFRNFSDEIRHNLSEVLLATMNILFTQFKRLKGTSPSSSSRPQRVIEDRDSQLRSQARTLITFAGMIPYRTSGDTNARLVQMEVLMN
inactive: ibrutinib -0.013 | [1] 0.007 | ralimetinib 0.036 | [2] -0.015 | [3] 0 | [4] 0.027 | [5] 0.019 | [6] -0.029 | [7] 0.036 | [8] 0 | vemurafenib -0.001 | [9] 0.014 | barasertib 0.036 | [10] -0.069 | volasertib -0.094 | [11] 0.044 | [12] -0.048 | [13] -0.079 | saracatinib 0.013 | sotrastaurin 0.028

OCRL (UniProt Q01968)
inactive: ibrutinib 0.051 | [1] -0.038 | ralimetinib -0.016 | [2] 0.016 | [3] 0.044 | [4] 0.013 | [5] 0.036 | [6] 0.022 | [7] -0.002 | [8] 0.033 | vemurafenib 0.168 | [9] 0.014 | barasertib 0.04 | [10] 0.018 | volasertib -0.057 | [11] -0.032 | [12] -0.074 | [13] 0.049 | saracatinib 0.027 | sotrastaurin 0.019

NCKAP1L (UniProt P55160)
Chain of UniProt P55160 (P55160 whole entry, looked up): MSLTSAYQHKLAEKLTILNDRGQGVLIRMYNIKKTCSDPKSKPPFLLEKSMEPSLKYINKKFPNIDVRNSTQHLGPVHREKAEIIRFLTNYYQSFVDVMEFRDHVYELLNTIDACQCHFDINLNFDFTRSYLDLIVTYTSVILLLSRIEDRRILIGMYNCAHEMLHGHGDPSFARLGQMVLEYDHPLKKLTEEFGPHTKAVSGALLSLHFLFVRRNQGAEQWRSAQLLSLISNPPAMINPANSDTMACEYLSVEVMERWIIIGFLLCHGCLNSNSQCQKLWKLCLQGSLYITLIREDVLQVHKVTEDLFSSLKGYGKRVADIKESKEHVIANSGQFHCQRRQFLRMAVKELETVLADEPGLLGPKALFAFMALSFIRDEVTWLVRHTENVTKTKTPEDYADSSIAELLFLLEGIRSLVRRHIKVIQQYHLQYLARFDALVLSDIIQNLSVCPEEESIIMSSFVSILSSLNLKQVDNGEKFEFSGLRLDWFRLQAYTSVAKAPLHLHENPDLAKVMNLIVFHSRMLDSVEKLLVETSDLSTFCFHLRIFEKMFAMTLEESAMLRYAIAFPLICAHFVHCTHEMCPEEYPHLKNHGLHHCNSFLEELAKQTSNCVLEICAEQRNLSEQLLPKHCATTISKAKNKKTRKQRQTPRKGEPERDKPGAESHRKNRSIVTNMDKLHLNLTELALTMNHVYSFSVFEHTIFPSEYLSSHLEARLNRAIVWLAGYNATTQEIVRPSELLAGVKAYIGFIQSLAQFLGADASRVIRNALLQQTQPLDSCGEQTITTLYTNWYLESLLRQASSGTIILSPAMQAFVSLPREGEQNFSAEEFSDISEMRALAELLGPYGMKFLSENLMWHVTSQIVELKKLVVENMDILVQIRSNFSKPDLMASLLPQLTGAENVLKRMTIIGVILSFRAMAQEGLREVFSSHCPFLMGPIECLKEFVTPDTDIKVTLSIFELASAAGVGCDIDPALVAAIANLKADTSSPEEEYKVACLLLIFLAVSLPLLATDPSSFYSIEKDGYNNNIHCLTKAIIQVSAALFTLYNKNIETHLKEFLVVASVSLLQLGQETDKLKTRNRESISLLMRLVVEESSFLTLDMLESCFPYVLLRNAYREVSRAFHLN
inactive: ibrutinib -0.18 | [1] 0.021 | ralimetinib 0.025 | [2] -0.04 | [3] -0.111 | [4] -0.051 | [5] -0.089 | [6] -0.012 | [7] 0.04 | [8] 0.025 | vemurafenib -0.14 | [9] 0.032 | barasertib 0.131 | [10] -0.068 | volasertib 0.004 | [11] -0.049 | [12] -0.025 | [13] -0.082 | saracatinib -0.083 | sotrastaurin 0.032

NFIC (UniProt P08651)
Chain of UniProt P08651 (P08651 whole entry, looked up): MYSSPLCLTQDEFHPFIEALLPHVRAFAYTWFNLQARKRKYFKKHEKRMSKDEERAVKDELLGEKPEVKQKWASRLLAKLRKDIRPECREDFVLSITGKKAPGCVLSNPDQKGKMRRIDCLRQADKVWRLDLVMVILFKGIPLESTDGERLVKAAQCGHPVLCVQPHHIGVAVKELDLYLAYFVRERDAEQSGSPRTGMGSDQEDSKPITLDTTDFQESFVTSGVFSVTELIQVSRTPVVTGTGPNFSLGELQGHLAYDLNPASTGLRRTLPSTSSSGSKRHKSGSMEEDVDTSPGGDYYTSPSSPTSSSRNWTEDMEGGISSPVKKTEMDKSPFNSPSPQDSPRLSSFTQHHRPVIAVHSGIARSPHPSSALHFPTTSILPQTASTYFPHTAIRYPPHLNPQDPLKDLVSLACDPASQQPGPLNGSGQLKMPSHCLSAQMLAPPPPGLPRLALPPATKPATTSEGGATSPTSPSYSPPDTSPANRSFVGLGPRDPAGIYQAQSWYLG
active: [12] -0.453
inactive: ibrutinib -0.019 | [1] 0.014 | ralimetinib 0.009 | [2] -0.058 | [3] 0.235 | [4] -0.038 | [5] -0.044 | [6] 0.049 | [7] 0.04 | [8] -0.082 | vemurafenib -0.071 | [9] 0.014 | barasertib -0.106 | [10] 0.101 | volasertib -0.001 | [11] -0.01 | [13] 0.055 | saracatinib 0.049 | sotrastaurin -0.01

PBK (UniProt Q96KB5)
Chain of UniProt Q96KB5 (Q96KB5 whole entry, looked up): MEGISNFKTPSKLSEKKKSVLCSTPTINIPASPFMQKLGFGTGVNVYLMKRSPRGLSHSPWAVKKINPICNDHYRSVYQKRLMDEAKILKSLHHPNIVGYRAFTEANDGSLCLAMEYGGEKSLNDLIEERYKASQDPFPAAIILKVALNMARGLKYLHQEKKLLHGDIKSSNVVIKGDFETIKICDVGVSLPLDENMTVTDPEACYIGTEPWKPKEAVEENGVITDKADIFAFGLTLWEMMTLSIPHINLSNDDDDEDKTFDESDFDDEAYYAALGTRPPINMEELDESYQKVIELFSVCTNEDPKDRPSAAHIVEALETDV
inactive: ibrutinib 0.006 | [1] -0.007 | ralimetinib 0.005 | [2] -0.005 | [3] 0.029 | [4] -0.008 | [5] 0.015 | [6] 0.006 | [7] -0.013 | [8] 0.019 | vemurafenib -0.006 | [9] 0.002 | barasertib -0.009 | [10] -0.069 | volasertib -0.033 | [11] 0.039 | [12] 0.043 | [13] -0.017 | saracatinib -0.018 | sotrastaurin -0.015

MYCBP2 (UniProt O75592)
inactive: ibrutinib 0.014 | [1] -0.027 | ralimetinib 0.033 | [2] -0.085 | [3] 0.014 | [4] 0.016 | [5] -0.028 | [6] 0.028 | [7] 0.036 | [8] -0.033 | vemurafenib -0.026 | [9] 0.036 | barasertib 0.037 | [10] 0.017 | volasertib -0.019 | [11] -0.01 | [12] -0.117 | [13] 0.083 | saracatinib 0.033 | sotrastaurin -0.029

NIFK (UniProt Q9BYG3)
Chain of UniProt Q9BYG3 (Q9BYG3 whole entry, looked up): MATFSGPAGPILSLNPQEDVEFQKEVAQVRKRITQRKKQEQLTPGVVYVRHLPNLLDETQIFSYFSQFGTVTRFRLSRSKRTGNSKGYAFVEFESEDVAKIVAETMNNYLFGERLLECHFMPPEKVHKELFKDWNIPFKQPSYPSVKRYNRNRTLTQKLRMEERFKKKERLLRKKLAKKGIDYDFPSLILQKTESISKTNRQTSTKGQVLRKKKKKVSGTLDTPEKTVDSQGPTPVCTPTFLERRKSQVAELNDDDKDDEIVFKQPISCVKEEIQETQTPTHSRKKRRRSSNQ
inactive: ibrutinib 0.02 | [1] -0.039 | ralimetinib 0.022 | [2] 0.002 | [3] -0.001 | [4] 0.016 | [5] -0.035 | [6] -0.005 | [7] 0.016 | [8] 0.032 | vemurafenib 0.015 | [9] 0.036 | barasertib 0.033 | [10] 0.006 | volasertib -0.027 | [11] 0.009 | [12] 0.093 | [13] -0.045 | saracatinib 0.005 | sotrastaurin -0.018

NT5DC2 isoform 2 (UniProt Q9H857)
Chain of UniProt Q9H857 (Q9H857 whole entry, looked up): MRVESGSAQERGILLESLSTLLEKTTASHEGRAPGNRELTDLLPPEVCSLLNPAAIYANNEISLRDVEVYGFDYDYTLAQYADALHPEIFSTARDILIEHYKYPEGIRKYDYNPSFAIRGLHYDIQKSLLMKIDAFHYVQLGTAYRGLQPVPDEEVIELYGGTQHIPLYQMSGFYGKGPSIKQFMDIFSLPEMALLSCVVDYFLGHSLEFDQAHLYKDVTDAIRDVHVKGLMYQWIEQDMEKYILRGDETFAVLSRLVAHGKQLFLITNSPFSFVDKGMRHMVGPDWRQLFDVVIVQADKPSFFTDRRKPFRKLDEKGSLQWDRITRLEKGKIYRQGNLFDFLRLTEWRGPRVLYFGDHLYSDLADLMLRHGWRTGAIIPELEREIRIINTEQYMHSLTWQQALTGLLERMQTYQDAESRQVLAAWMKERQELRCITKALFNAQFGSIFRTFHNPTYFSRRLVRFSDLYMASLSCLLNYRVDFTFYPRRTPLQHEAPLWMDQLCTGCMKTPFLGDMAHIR
inactive: ibrutinib 0 | [1] -0.066 | ralimetinib -0.015 | [2] -0.026 | [3] 0 | [4] -0.002 | [5] -0.015 | [6] 0.008 | [7] 0.04 | [8] -0.025 | vemurafenib 0 | [9] 0.069 | barasertib 0.001 | [10] 0.011 | volasertib -0.028 | [11] -0.01 | [12] 0.034 | [13] 0.03 | saracatinib -0.017 | sotrastaurin 0.117

NEK7 (UniProt Q8TDX7)
Chain of UniProt Q8TDX7 (Q8TDX7 whole entry, looked up): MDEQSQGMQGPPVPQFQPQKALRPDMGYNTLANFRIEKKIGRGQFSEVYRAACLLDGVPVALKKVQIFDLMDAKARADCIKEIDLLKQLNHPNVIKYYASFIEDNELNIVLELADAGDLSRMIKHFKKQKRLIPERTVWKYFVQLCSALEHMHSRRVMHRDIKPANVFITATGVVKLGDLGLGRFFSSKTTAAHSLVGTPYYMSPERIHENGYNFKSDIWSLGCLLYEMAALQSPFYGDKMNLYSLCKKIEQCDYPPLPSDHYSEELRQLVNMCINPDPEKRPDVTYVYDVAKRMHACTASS
inactive: ibrutinib 0.041 | [1] -0.041 | ralimetinib 0.063 | [2] -0.016 | [3] 0.034 | [4] -0.015 | [5] -0.048 | [6] -0.043 | [7] 0.053 | [8] 0.002 | vemurafenib 0.086 | [9] 0.024 | barasertib 0.002 | [10] -0.006 | volasertib -0.091 | [11] -0.025 | [12] -0.13 | [13] 0.041 | saracatinib 0.013 | sotrastaurin 0.04

PAFAH1B3 (UniProt Q15102)
inactive: ibrutinib 0.073 | [1] -0.004 | ralimetinib 0.003 | [2] -0.01 | [3] 0.015 | [4] -0.026 | [5] 0.014 | [6] -0.002 | [7] 0.02 | [8] 0.006 | vemurafenib -0.008 | [9] 0.002 | barasertib 0.119 | [10] -0.061 | volasertib -0.067 | [11] 0.031 | [12] -0.04 | [13] -0.021 | saracatinib 0.013 | sotrastaurin -0.009

N6AMT1 (UniProt Q9Y5N5)
Chain of UniProt Q9Y5N5 (Q9Y5N5 whole entry, looked up, one chain of several): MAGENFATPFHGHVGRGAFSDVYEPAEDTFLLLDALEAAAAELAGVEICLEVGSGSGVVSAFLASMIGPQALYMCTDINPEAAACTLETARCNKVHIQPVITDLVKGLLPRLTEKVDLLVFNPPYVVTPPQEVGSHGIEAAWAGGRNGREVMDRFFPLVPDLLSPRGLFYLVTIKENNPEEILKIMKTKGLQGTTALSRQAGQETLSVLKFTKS
inactive: ibrutinib 0.103 | [1] -0.03 | ralimetinib 0.005 | [2] -0.006 | [3] 0.009 | [4] -0.045 | [5] -0.026 | [6] 0.01 | [7] 0.024 | [8] 0.027 | vemurafenib 0.201 | [9] -0.016 | barasertib 0.113 | [10] 0.005 | volasertib -0.04 | [11] 0.006 | [12] -0.047 | [13] -0.048 | saracatinib 0.019 | sotrastaurin 0.038
